Tested on: AURKB
Settings: concentration: 1 μM, replicates: in singlicate; n = 1
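Further: KINOMEscan kinase panel screen.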

Row | Structure (SMILES) | %Inh
1 | N#Cc1ccc(Oc2ccc(Nc3ncnc4cc[nH]c34)cc2Cl)cc1 | 16%
2 | Cc1cc(N2CCC(NS(=O)(=O)c3ccc(F)cc3)CC2)nc(Nc2cccc(C#N)c2)n1.O=C(O)C(F)(F)F [GSK1653537] | 0%
3 | O=C(NCCCN1CCCC1=O)c1cnc(NCc2cc(Cl)ccc2Cl)nc1NC1CCNCC1 | 0%
4 | c1ccc(-c2ccc3c(-c4ccnc(Nc5ccc6c(c5)OCCO6)n4)cnn3n2)cc1 [GW818941] | 0%
5 | CNc1nccc(-c2c(-c3ccc(F)cc3)ncn2CCCN2CCOCC2)n1 [SB-222516] | 11%
6 | C[C@@H]1CCN(C(=O)CO)C[C@@H]1N(C)c1ncnc2[nH]ccc12 | 0%
7 | Cn1ccc2ncnc(Oc3ccc(NC(=O)Nc4cccnc4)c(Cl)c3)c21 | 47%
8 | O=C(c1ccc(-c2cc(-c3c[nH]nc3-c3ccccn3)ccn2)cc1)N1CCCC1 [GW792479] | 11%
9 | O=C(Nc1n[nH]c2nc(-c3ccco3)c(Br)cc12)c1ccc(CN2CCCC2)cc1.O=C(O)[C@H](O)[C@@H](O)C(=O)O [SB-742352] | 0%
10 | Nc1n[nH]c2nnc(-c3ccccc3)cc12 [SB-517389] | 32%
11 | Oc1ccc2ncnc(Nc3ccc(OCc4ccccc4)cc3)c2c1 [GI262866] | 21%
12 | O=C(CCO)NCCn1ccc2ncnc(Nc3ccc(Oc4cccc(C(F)(F)F)c4)c(Cl)c3)c21 | 0%
13 | Nc1nc(-c2cccnc2)c(-c2ccnc3ccccc23)s1 [GW684083] | 7%
14 | COc1ccc(Nc2nccc(N3CCC(NC(=O)c4cccc(NC(C)=O)c4)C3)n2)cc1 (stereo not drawn) [GSK1379732] | 1%
15 | CC(=O)Nc1n[nH]c2ncc(-c3ccccc3)cc12 [SB-548492] | 17%
16 | COc1ccc(Nc2nccc(N3CCC(NC(=O)Nc4ccc5c(c4)OCO5)C3)n2)cc1 (stereo not drawn) [GSK1379745] | 13%
17 | CCCc1ccc(S(=O)(=O)NC2CCN(c3ccnc(Nc4ccc(OC)cc4)n3)C2)cc1 (stereo not drawn) [GSK1379737] | 32%
18 | Nc1nccc2scc(-c3ccc4c(c3)CCN4C(=O)Cc3cc(F)ccc3F)c12 [GSK2587663] | 8%

Row | Structure (SMILES) | %Inh
19 | CS(=O)(=O)CCNCc1nc(-c2ccc3ncnc(Nc4ccc(OCc5cccc(F)c5)c(Cl)c4)c3c2)cs1.Cl [GW583340] | 0%
20 | COc1ccc(NC(=O)Nc2ccc(C)c(-c3ccc(C(=O)Nc4ccncc4)cc3)c2)cc1 [GSK1398475] | 0%
21 | FC(F)(F)c1cc(Nc2nccc(-c3c(-c4ccc(Cl)cc4)nn4ncccc34)n2)ccc1Cl [GW829351] | 0%
22 | Cl.Cl.c1ccc(-c2cc3ccncc3cc2OC2CCNCC2)cc1 [GSK1122999] | 10%
23 | Nc1nc(-c2ccc3c(N)n[nH]c3c2)cc(N2CCCCC2)n1 [GSK2228768] | 14%
24 | COc1cc2c(Nc3cccc(NC(=O)c4ccccc4)c3)ncnc2cc1OCCCN1CCOCC1 [GSK223810] | 23%
25 | Clc1cccc(-c2nc(Nc3ccncc3)c3ccccc3n2)c1 [GW873004] | 17%
26 | CSc1ccc(NC2=C(c3ccccc3Cl)C(=O)NC2=O)cc1 [SB-342411] | 2%
27 | O=C(Nc1ccccc1F)NC1CCN(c2ccnc(Nc3ccc(F)cc3)n2)C1 (stereo not drawn) [GSK1379722] | 38%
28 | Cc1ccc(NC(=O)c2cccc(C#N)c2)cc1-c1ccc(C(=O)Nc2ccncc2)cc1 [GSK1398463] | 12%
29 | Nc1nc(-c2ccc3c(N)n[nH]c3c2)cc(N2CCC[C@@H](C(=O)Nc3ccccc3)C2)n1.O=C(O)C(F)(F)F.O=C(O)C(F)(F)F [GSK2288359] | 0%
30 | CCc1nc(-c2cccc(C)c2)c(-c2ccnc(NC(=O)c3ccccc3)c2)s1 | 6%
31 | Cl.Fc1ccccc1COc1ccc(Nc2ncnc3ccc(-c4nnc(C(F)(F)F)o4)cc23)cc1Cl [GW424170] | 0%
32 | Clc1cc(Nc2ncnc3cc[nH]c23)ccc1OCc1ccccn1 | 13%
33 | CC(C)N1CCC(n2cnc(-c3ccc(F)cc3)c2-c2ccnc(N)n2)CC1 [SB-223132] | 0%
34 | COC(=O)c1cccc(NC(=O)NCCNc2ccnc(Nc3ccc(F)cc3)n2)c1 [GSK1379883] | 0%
35 | Cc1ccc(C)c(NC(=O)NCCNc2ccnc(Nc3ccc(F)cc3)n2)c1 [GSK1379878] | 0%
36 | CCC(CC)(CC)n1cnc2c(N)ncnc21 [SKF-97620] | 24%

Tested on: AURKC
Settings: concentration: 1 μM, replicates: in singlicate; n = 1

Row | Structure (SMILES) | %Inh
37 | N#Cc1ccc(Oc2ccc(Nc3ncnc4cc[nH]c34)cc2Cl)cc1 | 11%
38 | Cc1cc(N2CCC(NS(=O)(=O)c3ccc(F)cc3)CC2)nc(Nc2cccc(C#N)c2)n1.O=C(O)C(F)(F)F [GSK1653537] | 18%
39 | O=C(NCCCN1CCCC1=O)c1cnc(NCc2cc(Cl)ccc2Cl)nc1NC1CCNCC1 | 0%
40 | c1ccc(-c2ccc3c(-c4ccnc(Nc5ccc6c(c5)OCCO6)n4)cnn3n2)cc1 [GW818941] | 26%
41 | CNc1nccc(-c2c(-c3ccc(F)cc3)ncn2CCCN2CCOCC2)n1 [SB-222516] | 21%
42 | C[C@@H]1CCN(C(=O)CO)C[C@@H]1N(C)c1ncnc2[nH]ccc12 | 0%
43 | Cn1ccc2ncnc(Oc3ccc(NC(=O)Nc4cccnc4)c(Cl)c3)c21 | 0%
44 | O=C(c1ccc(-c2cc(-c3c[nH]nc3-c3ccccn3)ccn2)cc1)N1CCCC1 [GW792479] | 0%
45 | O=C(Nc1n[nH]c2nc(-c3ccco3)c(Br)cc12)c1ccc(CN2CCCC2)cc1.O=C(O)[C@H](O)[C@@H](O)C(=O)O [SB-742352] | 0%
46 | Nc1n[nH]c2nnc(-c3ccccc3)cc12 [SB-517389] | 0%
47 | Oc1ccc2ncnc(Nc3ccc(OCc4ccccc4)cc3)c2c1 [GI262866] | 34%
48 | O=C(CCO)NCCn1ccc2ncnc(Nc3ccc(Oc4cccc(C(F)(F)F)c4)c(Cl)c3)c21 | 0%
49 | Nc1nc(-c2cccnc2)c(-c2ccnc3ccccc23)s1 [GW684083] | 10%
50 | COc1ccc(Nc2nccc(N3CCC(NC(=O)c4cccc(NC(C)=O)c4)C3)n2)cc1 (stereo not drawn) [GSK1379732] | 1%
51 | CC(=O)Nc1n[nH]c2ncc(-c3ccccc3)cc12 [SB-548492] | 32%
52 | COc1ccc(Nc2nccc(N3CCC(NC(=O)Nc4ccc5c(c4)OCO5)C3)n2)cc1 (stereo not drawn) [GSK1379745] | 43%
53 | CCCc1ccc(S(=O)(=O)NC2CCN(c3ccnc(Nc4ccc(OC)cc4)n3)C2)cc1 (stereo not drawn) [GSK1379737] | 0%
54 | Nc1nccc2scc(-c3ccc4c(c3)CCN4C(=O)Cc3cc(F)ccc3F)c12 [GSK2587663] | 35%

Row | Structure (SMILES) | %Inh
55 | CS(=O)(=O)CCNCc1nc(-c2ccc3ncnc(Nc4ccc(OCc5cccc(F)c5)c(Cl)c4)c3c2)cs1.Cl [GW583340] | 0%
56 | COc1ccc(NC(=O)Nc2ccc(C)c(-c3ccc(C(=O)Nc4ccncc4)cc3)c2)cc1 [GSK1398475] | 0%
57 | FC(F)(F)c1cc(Nc2nccc(-c3c(-c4ccc(Cl)cc4)nn4ncccc34)n2)ccc1Cl [GW829351] | 0%
58 | Cl.Cl.c1ccc(-c2cc3ccncc3cc2OC2CCNCC2)cc1 [GSK1122999] | 28%
59 | Nc1nc(-c2ccc3c(N)n[nH]c3c2)cc(N2CCCCC2)n1 [GSK2228768] | 23%
60 | COc1cc2c(Nc3cccc(NC(=O)c4ccccc4)c3)ncnc2cc1OCCCN1CCOCC1 [GSK223810] | 51%
61 | Clc1cccc(-c2nc(Nc3ccncc3)c3ccccc3n2)c1 [GW873004] | 10%
62 | CSc1ccc(NC2=C(c3ccccc3Cl)C(=O)NC2=O)cc1 [SB-342411] | 13%
63 | O=C(Nc1ccccc1F)NC1CCN(c2ccnc(Nc3ccc(F)cc3)n2)C1 (stereo not drawn) [GSK1379722] | 30%
64 | Cc1ccc(NC(=O)c2cccc(C#N)c2)cc1-c1ccc(C(=O)Nc2ccncc2)cc1 [GSK1398463] | 6%
65 | Nc1nc(-c2ccc3c(N)n[nH]c3c2)cc(N2CCC[C@@H](C(=O)Nc3ccccc3)C2)n1.O=C(O)C(F)(F)F.O=C(O)C(F)(F)F [GSK2288359] | 34%
66 | CCc1nc(-c2cccc(C)c2)c(-c2ccnc(NC(=O)c3ccccc3)c2)s1 | 0%
67 | Cl.Fc1ccccc1COc1ccc(Nc2ncnc3ccc(-c4nnc(C(F)(F)F)o4)cc23)cc1Cl [GW424170] | 0%
68 | Clc1cc(Nc2ncnc3cc[nH]c23)ccc1OCc1ccccn1 | 0%
69 | CC(C)N1CCC(n2cnc(-c3ccc(F)cc3)c2-c2ccnc(N)n2)CC1 [SB-223132] | 51%
70 | COC(=O)c1cccc(NC(=O)NCCNc2ccnc(Nc3ccc(F)cc3)n2)c1 [GSK1379883] | 32%
71 | Cc1ccc(C)c(NC(=O)NCCNc2ccnc(Nc3ccc(F)cc3)n2)c1 [GSK1379878] | 15%
72 | CCC(CC)(CC)n1cnc2c(N)ncnc21 [SKF-97620] | 0%
